Test results reported in PubChem BioAssay (NCI).
About 83,000 compounds went through this panel and 20% of them were active in at least one assay; those are over-represented in the sample as a whole.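 The endpoint reported here, percent growth, reads 100 for growth as untreated, 0 for no net growth and -100 for all cells dead.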 Unmarked numbers belong to inactive results. The source made the active and inactive calls. The calls were made as follows: active = growth percent below 10; inactive = the rest.

Key:
Experiment in all cases: NCI-60 one-dose screen, 48 h (100 = growth as untreated, 0 = no growth, -100 = all killed)
Settings in all cases: 10 µM unless noted
NCI-H23 lung = test system: NCI-H23 lung
NCI-H226 lung = test system: NCI-H226 lung
NCI-H322M lung = test system: NCI-H322M lung
HOP-62 NSCLC = test system: HOP-62 NSCLC
NCI-H460 lung = test system: NCI-H460 lung
HOP-92 NSCLC = test system: HOP-92 NSCLC
NCI-H522 lung = test system: NCI-H522 lung
A549/ATCC NSCLC = test system: A549/ATCC NSCLC
786-0 renal = test system: 786-0 renal
COLO 205 colon = test system: COLO 205 colon

Row | Structure (SMILES) | growth (NCI-H23 lung) | growth (NCI-H226 lung) | growth (NCI-H322M lung) | growth (HOP-62 NSCLC) | growth (NCI-H460 lung) | growth (HOP-92 NSCLC) | growth (NCI-H522 lung) | growth (A549/ATCC NSCLC) | growth (786-0 renal) | growth (COLO 205 colon)
1 | C#Cc1nc(/C=C\CCCCCCC(=O)NO)cs1 | -63.5% (active) | 74.2% | 78.4% | 79.7% | 55.4% | -75.3% (active) | -59.8% (active) | 67.6% | -78.5% (active) | 84.7%
2 | CC(=O)OC[C@]12CC[C@@H](C(=O)/C=C/c3cccnc3)[C@@H]1[C@H]1CC[C@@H]3[C@@]4(C)CC[C@H](OC(C)=O)C(C)(C)[C@@H]4CC[C@@]3(C)[C@]1(C)CC2 | 1.02% (active) | -70.5% (active) | 53.5% | 28.1% | 7.8% (active) | -29.1% (active) | -20.3% (active) | 23.1% | 27.2% | -18.6% (active)
3 | CSc1ccc(/C(=N/N=C(N)N)c2ccc(F)cc2)cc1 | -36.7% (active) | 0.244% (active) | 67.5% | 36.1% | 6.38% (active) | 33.4% | 8.51% (active) | 16.4% | 17.7% | -42.2% (active)
4 | NC1CC2(CCN(c3cnc(C(=O)Nc4cc(F)cc5cccnc45)cn3)CC2)C1 | 88.6% | 93.2% | 87.4% | 96% | 83.8% | 79.7% | 93.3% | 63.2% | 71.8% | 49.9%
5 | O=S(=O)(Oc1ccc(-c2cn3ccsc3n2)cc1)c1cccc(C(F)(F)F)c1 | 109% | 90.2% | 103% | 110% | 104% | 106% | 94.6% | 98.9% | 102% | 113%
6 | C#C[C@]1(O)CC[C@H]2[C@@H]3CC=C4c5sc(Nc6ccc(C)cn6)nc5CC[C@]4(C)[C@H]3CC[C@@]21C | 1.46% (active) | 11.5% | 25.1% | 6.21% (active) | 5.32% (active) | -1.7% (active) | -21.5% (active) | 16.6% | -53.2% (active) | -24.4% (active)
7 | CC(=O)Nc1nc(C)c(-c2csc(Nc3ccccc3)n2)s1 | 35.2% | 19.4% | 27.6% | 42.8% | 21.8% | 24.6% | 9.26% (active) | 44.3% | 25.7% | 38%
8 | COc1cc2oc(-c3cccc(NC(=O)c4cccc([N+](=O)[O-])c4)c3)cc(=O)c2c(OC)c1OC | 69% | 62.8% | 82.4% | -36.4% (active) | 51.2% | -0.118% (active) | 58.5% | 43.8% | 65.6% | 85.8%
9 | O=C1c2ccccc2C23C(=C(c4cncnc4)c4ccccc42)CCCN13 (stereo not given) | 102% | 97.4% | 107% | 108% | 104% | 90.9% | 92.6% | 98.9% | 96.8% | 121%
10 | CC(=O)Nc1cc(N2CCOCC2)c2nc(NC(=O)c3[nH]c(C)c(Cl)c3Cl)sc2c1 | 77.2% | 37.3% | 92.1% | 69.2% | 64% | 119% | 71.8% | 71.9% | 44.5% | 104%
11 | Cn1ncc2ncc(-c3ccc4ncc(C#N)c(N5CCc6cc(F)c(Cl)cc65)c4c3)cc21 | 46.8% | 24.7% | 38.9% | 22.3% | 38.5% | 7.43% (active) | 20.3% | 27.8% | 21.8% | 51.4%
12 | NC(=O)n1c(=O)n(-c2cccc(C(F)(F)F)c2)c(=O)c2cc(-c3ccc(F)cc3F)ccc21 | -6% (active) | 13.2% | 0.936% (active) | -9.38% (active) | 4.55% (active) | -36.3% (active) | -11.2% (active) | 4.69% (active) | 45% | 87.5%
13 | C#C[C@]1(O)CC[C@H]2[C@@H]3CC=C4c5sc(N(C)c6ccccc6)nc5CC[C@]4(C)[C@H]3CC[C@@]21C | 86.6% | 96.4% | 103% | 101% | 61.9% | 139% | 87.2% | 69% | 57.1% | 66.8%
14 | CN1CCN(c2ccc(Nc3nc(NCCNS(=O)(=O)c4ccc(Cl)cc4)c4sccc4n3)cc2)CC1 | 96% | 105% | 99.4% | 104% | 98.8% | 49.4% | 106% | 92.7% | 75.8% | 99.7%
15 | CCCCc1nc2c(N)nc3ccccc3c2n1Cc1ccc(OC)cc1 | 60.5% | 73.3% | 92.1% | 77.4% | 63.3% | -3.74% (active) | 68.5% | 65.8% | 65.4% | 48.4%
16 | C/C(=N/N)c1nnn(-c2ccc(Br)cc2)c1C | 99.6% | 91.5% | 95.7% | 93.7% | 102% | 93.4% | 91.5% | 99.4% | 103% | 115%
17 | CC1(C)CC[C@]23CC[C@]4(C)[C@H](CC[C@@H]5[C@@]6(C)CC[C@H](NCO)C(C)(C)[C@@H]6CC[C@]54C)[C@H]2[C@H]1OC3 | 55.7% | 97.2% | 84.2% | 79.8% | -41.1% (active) | 40.1% | 101% | 60.5% | 64.3% | -48.5% (active)
18 | CN1CCN(c2ccc(Nc3nc(NCCNC(=O)c4ccc(F)cc4)c4sccc4n3)cc2)CC1 | 74.2% | 91.1% | 81.7% | 99.4% | 84.5% | 50.1% | 68.1% | 77.9% | 52.3% | 44.3%
19 | CC(Nc1ncnc2ccc(-c3cnc4cnccn34)cc12)c1ccccc1 (stereo not given) | 54.8% | 46.9% | 26.4% | 68.8% | 61% | 27.1% | 27.3% | 37.6% | 47.9% | 81%
20 | COC(=O)c1cccc(NC2=C(Cl)C(=O)c3nc(C)ccc3C2=O)c1 | 53.1% | 87% | 103% | 113% | 101% | 121% | 65.1% | 102% | 98.2% | 116%
21 | Cc1ccc(C(=O)CSc2nnc(-c3ccc(-c4ccc(Cl)cc4)nc3C)o2)cc1 | 93% | 88.6% | 95.8% | 92.5% | 107% | 88% | 91.7% | 106% | 104% | 117%
22 | Cc1cc(C)cc(NC2=C(Cl)C(=O)c3nc(C)ccc3C2=O)c1 | 22.1% | 28.5% | 91.7% | 101% | 93.1% | 118% | 19% | 73.7% | 79% | 107%
23 | Cc1csc(/N=C(N)/N=C(\N)c2cccc(C#N)c2)n1 | 84.5% | 86.5% | 96.6% | 64.6% | 64.8% | 27% | 79.6% | 71.9% | 87.8% | 76.1%
24 | COc1ccc(-c2c(C(N)=O)c(N)n(Cc3nc4ccccc4[nH]3)c(=O)c2C#N)c(OC)c1 | 93.1% | 94.5% | 97.3% | 94.9% | 105% | 101% | 95.2% | 102% | 103% | 117%
25 | Cn1cc(-c2nn3cc(-c4ccncc4)nc3s2)c2cc(F)ccc21 | 82% | 83.5% | 87.9% | 79.6% | 65.8% | 49.2% | 86.9% | 94.9% | 89.6% | 55%
26 | COc1ccccc1Cn1cc(C#N)c(N)c1C(=O)c1ccc(Br)cc1 | 91.8% | 89.5% | 94.6% | 104% | 96.4% | 100% | 89.5% | 101% | 102% | 113%
